Measurements as given in ChEMBL document CHEMBL1961873, “Compounds: GSK PKIS; Assays: Nanosyn kinase panel” (2012).

How the values were obtained:
[1] = target: Tyrosine-protein kinase CSK (Homo sapiens) (UniProt P41240); settings: at 1 µM;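 note: each value is an averaged inhibition reading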
[2] = target: T1, Discoidin domain-containing receptor 2 (Homo sapiens) (UniProt Q16832); settings: at 0.1 µM
T1 sequence (whole entry): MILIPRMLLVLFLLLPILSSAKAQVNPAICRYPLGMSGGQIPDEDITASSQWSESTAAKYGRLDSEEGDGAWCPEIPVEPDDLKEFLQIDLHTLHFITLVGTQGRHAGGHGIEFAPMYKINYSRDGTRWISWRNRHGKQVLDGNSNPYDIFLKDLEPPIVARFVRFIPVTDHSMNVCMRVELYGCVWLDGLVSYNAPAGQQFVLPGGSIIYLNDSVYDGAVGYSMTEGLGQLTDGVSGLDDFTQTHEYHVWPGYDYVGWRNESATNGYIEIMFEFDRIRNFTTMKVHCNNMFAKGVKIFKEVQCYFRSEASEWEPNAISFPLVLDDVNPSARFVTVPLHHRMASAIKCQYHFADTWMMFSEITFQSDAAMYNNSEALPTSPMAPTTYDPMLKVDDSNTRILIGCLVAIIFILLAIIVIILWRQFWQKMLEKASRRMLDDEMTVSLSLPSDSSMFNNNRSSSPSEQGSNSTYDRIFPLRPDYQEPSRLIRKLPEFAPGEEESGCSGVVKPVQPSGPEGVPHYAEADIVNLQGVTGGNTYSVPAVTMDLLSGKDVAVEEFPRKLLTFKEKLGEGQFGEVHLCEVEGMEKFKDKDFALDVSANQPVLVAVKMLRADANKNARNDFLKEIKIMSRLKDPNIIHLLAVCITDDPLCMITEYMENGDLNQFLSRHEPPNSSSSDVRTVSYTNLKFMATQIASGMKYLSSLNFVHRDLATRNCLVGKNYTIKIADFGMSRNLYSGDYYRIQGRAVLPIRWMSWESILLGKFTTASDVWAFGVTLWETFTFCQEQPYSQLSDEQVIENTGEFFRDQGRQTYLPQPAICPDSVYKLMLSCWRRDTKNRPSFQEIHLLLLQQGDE

[3] = target: T1, Discoidin domain-containing receptor 2 (Homo sapiens); settings: at 1 µM
[4] = target: Epidermal growth factor receptor (Homo sapiens) (UniProt P00533); settings: at 0.1 µM
[5] = target: Epidermal growth factor receptor (Homo sapiens) (UniProt P00533); settings: at 1 µM
[6] = tested on: Epidermal growth factor receptor (Homo sapiens), P00533 [L858R]; settings: at 0.1 µM
[7] = tested on: Epidermal growth factor receptor (Homo sapiens), P00533 [L858R]; settings: at 1 µM
[8] = tested on: Epidermal growth factor receptor (Homo sapiens), P00533 [L861Q]; settings: at 0.1 µM
[9] = tested on: Epidermal growth factor receptor (Homo sapiens), P00533 [L861Q]; settings: at 1 µM
[10] = tested on: Epidermal growth factor receptor (Homo sapiens), P00533 [T790M]; settings: at 0.1 µM
[11] = tested on: Epidermal growth factor receptor (Homo sapiens), P00533 [T790M]; settings: at 1 µM
[12] = tested on: Epidermal growth factor receptor (Homo sapiens), P00533 [L858R,T790M]; settings: at 0.1 µM
[13] = tested on: Epidermal growth factor receptor (Homo sapiens), P00533 [L858R,T790M]; settings: at 1 µM
[14] = target: Ephrin type-A receptor 2 (Homo sapiens) (UniProt P29317); settings: at 0.1 µM
[15] = target: Ephrin type-A receptor 2 (Homo sapiens) (UniProt P29317); settings: at 1 µM
[16] = target: T2, Ephrin type-A receptor 3 (Homo sapiens) (UniProt P29320); settings: at 0.1 µM
T2 sequence (whole entry): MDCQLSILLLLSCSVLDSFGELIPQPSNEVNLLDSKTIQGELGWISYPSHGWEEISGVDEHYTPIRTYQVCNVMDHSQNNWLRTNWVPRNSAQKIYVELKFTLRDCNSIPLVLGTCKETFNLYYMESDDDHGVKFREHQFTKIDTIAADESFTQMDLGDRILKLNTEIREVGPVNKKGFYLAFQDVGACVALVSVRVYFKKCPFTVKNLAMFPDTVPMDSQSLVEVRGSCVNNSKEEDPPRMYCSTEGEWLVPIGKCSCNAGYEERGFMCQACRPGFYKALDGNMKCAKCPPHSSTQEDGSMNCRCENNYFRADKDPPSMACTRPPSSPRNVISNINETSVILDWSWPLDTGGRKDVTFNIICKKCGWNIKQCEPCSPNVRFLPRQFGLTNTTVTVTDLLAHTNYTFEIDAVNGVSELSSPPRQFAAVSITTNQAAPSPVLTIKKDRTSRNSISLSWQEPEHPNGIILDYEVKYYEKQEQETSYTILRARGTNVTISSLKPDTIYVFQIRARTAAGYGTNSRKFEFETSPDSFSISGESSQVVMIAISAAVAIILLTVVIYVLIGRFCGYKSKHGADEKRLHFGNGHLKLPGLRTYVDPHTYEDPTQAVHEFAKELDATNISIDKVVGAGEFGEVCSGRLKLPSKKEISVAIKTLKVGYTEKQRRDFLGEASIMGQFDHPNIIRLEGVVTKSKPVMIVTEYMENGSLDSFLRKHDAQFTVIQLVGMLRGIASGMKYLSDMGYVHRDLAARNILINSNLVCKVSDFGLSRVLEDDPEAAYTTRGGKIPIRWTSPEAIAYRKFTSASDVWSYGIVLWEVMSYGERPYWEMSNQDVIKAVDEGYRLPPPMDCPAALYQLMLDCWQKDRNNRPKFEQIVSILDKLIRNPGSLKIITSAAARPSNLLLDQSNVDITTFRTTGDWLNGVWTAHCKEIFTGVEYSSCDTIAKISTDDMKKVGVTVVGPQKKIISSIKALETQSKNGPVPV

[17] = target: T2, Ephrin type-A receptor 3 (Homo sapiens); settings: at 1 µM
[18] = target: Ephrin type-A receptor 4 (Homo sapiens) (UniProt P54764); settings: at 0.1 µM
[19] = target: Ephrin type-A receptor 4 (Homo sapiens) (UniProt P54764); settings: at 1 µM
[20] = target: T3, Ephrin type-B receptor 2 (Homo sapiens) (UniProt P29323); settings: at 0.1 µM;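 note: reported as mean inhibition of EPHB2, from the GSK PKIS dataset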
T3 sequence (whole entry): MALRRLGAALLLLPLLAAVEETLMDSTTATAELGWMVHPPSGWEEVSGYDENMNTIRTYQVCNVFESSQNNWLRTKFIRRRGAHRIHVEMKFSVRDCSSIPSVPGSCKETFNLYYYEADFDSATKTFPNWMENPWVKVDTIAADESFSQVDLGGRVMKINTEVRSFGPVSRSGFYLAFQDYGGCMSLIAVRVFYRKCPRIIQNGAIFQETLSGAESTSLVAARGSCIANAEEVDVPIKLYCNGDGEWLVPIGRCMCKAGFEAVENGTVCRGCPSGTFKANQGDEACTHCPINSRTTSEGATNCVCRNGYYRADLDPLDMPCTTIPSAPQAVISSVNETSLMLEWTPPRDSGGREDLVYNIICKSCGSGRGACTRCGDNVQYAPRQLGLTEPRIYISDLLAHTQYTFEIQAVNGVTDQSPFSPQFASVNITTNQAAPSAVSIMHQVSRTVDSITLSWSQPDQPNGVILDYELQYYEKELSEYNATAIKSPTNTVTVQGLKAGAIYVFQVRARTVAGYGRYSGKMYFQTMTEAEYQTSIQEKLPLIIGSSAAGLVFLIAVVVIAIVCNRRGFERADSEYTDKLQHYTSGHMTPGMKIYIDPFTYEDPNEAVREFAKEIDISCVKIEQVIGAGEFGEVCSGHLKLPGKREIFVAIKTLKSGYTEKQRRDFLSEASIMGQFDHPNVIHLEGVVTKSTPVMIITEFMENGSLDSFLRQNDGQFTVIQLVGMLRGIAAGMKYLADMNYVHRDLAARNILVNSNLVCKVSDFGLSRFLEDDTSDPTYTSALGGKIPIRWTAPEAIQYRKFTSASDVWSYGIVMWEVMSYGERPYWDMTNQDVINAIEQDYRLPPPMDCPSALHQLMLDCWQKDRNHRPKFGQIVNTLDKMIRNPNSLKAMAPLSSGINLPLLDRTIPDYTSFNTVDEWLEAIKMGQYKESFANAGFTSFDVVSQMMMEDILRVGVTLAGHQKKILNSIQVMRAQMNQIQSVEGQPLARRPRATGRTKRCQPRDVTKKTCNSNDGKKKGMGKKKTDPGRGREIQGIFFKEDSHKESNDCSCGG

Epidermal growth factor receptor (Homo sapiens), P00533 [T790M], sequence (P00533 whole entry T790M): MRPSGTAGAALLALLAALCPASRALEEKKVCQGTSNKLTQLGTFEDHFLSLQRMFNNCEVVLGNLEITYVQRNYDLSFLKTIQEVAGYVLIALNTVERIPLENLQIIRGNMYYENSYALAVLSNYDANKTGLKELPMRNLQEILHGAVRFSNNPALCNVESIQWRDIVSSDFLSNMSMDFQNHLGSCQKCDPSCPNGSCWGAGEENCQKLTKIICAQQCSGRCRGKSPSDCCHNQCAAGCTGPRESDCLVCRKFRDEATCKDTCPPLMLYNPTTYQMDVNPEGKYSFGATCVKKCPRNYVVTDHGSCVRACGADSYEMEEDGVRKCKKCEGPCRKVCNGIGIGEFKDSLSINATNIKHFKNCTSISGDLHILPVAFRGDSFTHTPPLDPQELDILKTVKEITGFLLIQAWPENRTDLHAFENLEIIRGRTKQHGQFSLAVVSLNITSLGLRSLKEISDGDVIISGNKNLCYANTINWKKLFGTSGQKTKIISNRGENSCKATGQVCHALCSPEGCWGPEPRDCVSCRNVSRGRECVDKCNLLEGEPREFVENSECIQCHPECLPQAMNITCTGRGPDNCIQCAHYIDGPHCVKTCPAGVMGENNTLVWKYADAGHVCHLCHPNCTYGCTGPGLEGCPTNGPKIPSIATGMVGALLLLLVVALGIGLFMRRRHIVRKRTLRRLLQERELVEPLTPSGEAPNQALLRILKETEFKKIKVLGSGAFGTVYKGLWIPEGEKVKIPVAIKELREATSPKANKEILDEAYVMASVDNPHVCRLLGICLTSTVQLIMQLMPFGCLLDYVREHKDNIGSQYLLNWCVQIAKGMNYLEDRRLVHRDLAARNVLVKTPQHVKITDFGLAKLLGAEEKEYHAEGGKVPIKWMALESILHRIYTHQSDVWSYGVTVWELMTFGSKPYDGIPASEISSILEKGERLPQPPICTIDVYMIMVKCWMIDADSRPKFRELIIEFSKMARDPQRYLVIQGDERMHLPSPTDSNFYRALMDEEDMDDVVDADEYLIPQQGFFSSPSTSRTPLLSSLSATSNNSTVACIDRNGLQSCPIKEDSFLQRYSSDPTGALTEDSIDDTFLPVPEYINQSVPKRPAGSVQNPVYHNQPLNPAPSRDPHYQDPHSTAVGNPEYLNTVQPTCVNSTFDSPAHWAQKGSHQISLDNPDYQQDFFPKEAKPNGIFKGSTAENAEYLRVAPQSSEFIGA
Epidermal growth factor receptor (Homo sapiens), P00533 [L861Q], sequence (P00533 whole entry L861Q): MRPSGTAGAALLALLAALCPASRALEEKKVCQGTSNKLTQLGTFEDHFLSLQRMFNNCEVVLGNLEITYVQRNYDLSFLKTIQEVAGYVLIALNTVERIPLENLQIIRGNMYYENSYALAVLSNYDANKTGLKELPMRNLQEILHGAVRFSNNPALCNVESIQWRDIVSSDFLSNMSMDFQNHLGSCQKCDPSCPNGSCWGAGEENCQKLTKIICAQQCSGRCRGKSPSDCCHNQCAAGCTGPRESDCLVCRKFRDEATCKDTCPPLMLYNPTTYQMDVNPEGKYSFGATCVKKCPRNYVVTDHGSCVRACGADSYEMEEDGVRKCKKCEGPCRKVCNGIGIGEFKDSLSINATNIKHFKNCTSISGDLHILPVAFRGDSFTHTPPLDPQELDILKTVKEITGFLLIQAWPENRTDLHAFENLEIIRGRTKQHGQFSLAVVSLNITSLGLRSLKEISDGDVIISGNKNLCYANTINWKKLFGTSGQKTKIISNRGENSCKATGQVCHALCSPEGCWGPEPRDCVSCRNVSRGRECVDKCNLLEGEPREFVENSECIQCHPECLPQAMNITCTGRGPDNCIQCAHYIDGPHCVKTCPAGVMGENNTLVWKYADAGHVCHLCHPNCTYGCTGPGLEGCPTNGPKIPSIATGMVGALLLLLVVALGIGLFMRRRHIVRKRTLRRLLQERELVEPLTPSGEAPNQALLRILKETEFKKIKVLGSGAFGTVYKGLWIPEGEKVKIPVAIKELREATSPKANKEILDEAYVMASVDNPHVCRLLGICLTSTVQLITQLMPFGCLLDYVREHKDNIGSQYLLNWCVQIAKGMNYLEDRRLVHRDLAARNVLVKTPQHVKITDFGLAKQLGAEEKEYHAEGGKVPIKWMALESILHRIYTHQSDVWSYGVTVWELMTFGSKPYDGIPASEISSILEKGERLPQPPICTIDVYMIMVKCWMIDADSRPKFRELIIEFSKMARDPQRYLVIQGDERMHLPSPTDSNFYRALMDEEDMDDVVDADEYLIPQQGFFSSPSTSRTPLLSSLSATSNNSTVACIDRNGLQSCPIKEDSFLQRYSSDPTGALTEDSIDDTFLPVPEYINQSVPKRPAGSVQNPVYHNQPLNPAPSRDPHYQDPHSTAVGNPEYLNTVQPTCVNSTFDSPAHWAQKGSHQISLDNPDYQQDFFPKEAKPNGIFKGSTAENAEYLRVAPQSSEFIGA
Epidermal growth factor receptor (Homo sapiens), P00533 [L858R], sequence (P00533 whole entry L858R): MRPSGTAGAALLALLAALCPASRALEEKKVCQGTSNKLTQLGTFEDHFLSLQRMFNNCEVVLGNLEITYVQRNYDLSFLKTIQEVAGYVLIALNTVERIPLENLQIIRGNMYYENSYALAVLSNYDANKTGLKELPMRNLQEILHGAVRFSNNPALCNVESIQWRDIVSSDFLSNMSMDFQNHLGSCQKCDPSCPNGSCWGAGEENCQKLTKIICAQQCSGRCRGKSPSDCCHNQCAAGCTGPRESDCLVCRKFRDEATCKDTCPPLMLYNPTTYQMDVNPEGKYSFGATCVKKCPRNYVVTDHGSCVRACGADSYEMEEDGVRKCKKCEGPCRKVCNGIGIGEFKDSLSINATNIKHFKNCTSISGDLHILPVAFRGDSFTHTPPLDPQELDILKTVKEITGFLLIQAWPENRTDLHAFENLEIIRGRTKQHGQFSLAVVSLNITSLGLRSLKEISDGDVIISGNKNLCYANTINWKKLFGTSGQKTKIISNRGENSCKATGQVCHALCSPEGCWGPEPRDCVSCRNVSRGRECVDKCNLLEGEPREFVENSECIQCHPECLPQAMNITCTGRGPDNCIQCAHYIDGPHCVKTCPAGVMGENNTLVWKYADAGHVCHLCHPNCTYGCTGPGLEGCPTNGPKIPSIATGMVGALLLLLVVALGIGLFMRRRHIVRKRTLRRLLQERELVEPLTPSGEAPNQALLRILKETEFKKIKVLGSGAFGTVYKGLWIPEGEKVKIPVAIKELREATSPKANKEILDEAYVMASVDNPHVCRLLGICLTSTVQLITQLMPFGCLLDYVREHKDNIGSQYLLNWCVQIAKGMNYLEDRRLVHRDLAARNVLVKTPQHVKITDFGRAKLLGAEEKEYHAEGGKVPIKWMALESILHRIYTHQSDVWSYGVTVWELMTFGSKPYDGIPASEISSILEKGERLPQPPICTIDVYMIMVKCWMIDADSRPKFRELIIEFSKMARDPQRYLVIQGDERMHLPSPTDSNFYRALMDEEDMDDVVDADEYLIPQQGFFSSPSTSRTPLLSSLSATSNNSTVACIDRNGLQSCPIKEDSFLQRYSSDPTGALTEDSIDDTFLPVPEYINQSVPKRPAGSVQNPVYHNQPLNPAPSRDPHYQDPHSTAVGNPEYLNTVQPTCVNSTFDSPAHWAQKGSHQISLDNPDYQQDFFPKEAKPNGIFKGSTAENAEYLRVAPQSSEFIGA
Ephrin type-A receptor 4 (Homo sapiens), sequence (P54764 whole entry): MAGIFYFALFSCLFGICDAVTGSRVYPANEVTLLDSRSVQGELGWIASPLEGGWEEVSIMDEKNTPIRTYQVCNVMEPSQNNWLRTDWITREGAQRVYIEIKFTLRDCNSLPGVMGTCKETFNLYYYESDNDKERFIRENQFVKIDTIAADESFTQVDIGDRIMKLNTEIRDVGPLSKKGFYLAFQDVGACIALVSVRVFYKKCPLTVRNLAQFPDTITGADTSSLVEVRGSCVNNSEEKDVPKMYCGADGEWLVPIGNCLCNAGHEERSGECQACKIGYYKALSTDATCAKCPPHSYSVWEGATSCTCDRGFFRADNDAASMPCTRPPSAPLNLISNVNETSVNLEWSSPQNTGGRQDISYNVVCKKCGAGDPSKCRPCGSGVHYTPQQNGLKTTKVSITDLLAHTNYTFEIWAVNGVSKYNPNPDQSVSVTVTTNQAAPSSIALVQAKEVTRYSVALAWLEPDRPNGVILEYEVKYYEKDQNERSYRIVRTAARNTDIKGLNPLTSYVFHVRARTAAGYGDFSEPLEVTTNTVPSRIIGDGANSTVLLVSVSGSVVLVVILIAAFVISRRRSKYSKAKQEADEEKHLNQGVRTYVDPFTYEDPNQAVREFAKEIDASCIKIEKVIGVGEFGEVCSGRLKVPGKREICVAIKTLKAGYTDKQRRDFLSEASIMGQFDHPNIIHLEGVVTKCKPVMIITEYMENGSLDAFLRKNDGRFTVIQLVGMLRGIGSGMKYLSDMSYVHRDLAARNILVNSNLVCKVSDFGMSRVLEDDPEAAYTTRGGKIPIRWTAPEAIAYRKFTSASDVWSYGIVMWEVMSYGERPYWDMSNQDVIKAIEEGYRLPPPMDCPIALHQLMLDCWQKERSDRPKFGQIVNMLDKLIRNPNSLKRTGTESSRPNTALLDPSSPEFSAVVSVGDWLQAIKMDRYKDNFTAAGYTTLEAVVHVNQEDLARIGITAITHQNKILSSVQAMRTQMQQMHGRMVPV
Tyrosine-protein kinase CSK (Homo sapiens), sequence (P41240 2-450 limits assumed): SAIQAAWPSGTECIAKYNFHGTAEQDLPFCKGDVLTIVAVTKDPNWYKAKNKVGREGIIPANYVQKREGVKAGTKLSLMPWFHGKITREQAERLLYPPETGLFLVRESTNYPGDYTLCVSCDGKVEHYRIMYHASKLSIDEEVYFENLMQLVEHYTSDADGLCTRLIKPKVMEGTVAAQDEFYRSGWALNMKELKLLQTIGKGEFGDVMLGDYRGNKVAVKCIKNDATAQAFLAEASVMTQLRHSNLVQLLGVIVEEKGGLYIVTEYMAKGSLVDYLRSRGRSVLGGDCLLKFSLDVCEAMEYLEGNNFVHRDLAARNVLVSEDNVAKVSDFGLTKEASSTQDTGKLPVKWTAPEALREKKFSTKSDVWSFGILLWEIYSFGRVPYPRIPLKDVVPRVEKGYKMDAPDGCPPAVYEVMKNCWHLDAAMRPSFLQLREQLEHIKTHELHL

Structure (SMILES) | inhibition [1] [%] | inhibition [2] [%] | inhibition [3] [%] | inhibition [4] [%] | inhibition [5] [%] | inhibition [6] [%] | inhibition [7] [%] | inhibition [8] [%] | inhibition [9] [%] | inhibition [10] [%] | inhibition [11] [%] | inhibition [12] [%] | inhibition [13] [%] | inhibition [14] [%] | inhibition [15] [%] | inhibition [16] [%] | inhibition [17] [%] | inhibition [18] [%] | inhibition [19] [%] | inhibition [20] [%]
COc1cc(Nc2ncc(-c3ccccc3)o2)cc(OC)c1OC | -0.86 | 0.74 | 8.58 | 6.02 | 13.8 | -1.09 | -0.27 | 0.27 | 0.17 | 0.05 | 1.16 | -0.28 | -0.54 | -3.3 | -1.26 | -6.76 | -5.8 | -7.25 | 1.47 | -1.44
CS(=O)(=O)CCNCc1cc(-c2cc3c(Nc4ccc(OCc5cccc(F)c5)c(Cl)c4)ncnc3s2)cs1 | 4.58 | 4.67 | 6.01 | 61.5 | 83.7 | 18.1 | 61.2 | 31.4 | 57.8 | 0.98 | 6.23 | 1.25 | 6.55 | 0.54 | -0.67 | 1.87 | 2.18 | 8.11 | 10.4 | 12.3
CN(C)CCCNc1nccc(-c2c(-c3ccc(F)cc3)nn3cc(C(F)(F)F)ccc23)n1 | -0.64 | 5.29 | 11.1 | -2.27 | 1.24 | 0.77 | 2.36 | 1.57 | -2.56 | 1.53 | -0.54 | 0.09 | 1.55 | -2.91 | -2.04 | 0.03 | 1.47 | 7 | 9 | 8.88
O=C1NC(=O)C(c2cccc(Cl)c2)=C1Nc1ccc(Cl)c(C(=O)O)c1 | 1.91 | 3.06 | 4.88 | 1.44 | 2.17 | 1.51 | 5.24 | 1.41 | 2.94 | 1 | 4.13 | 0.67 | 2.52 | 0.74 | 0.86 | 5.42 | 4.05 | 8.74 | 7.75 | 5.83
CCN(CC)Cc1ccc(Nc2nccc(-c3cnn4ncccc34)n2)cc1 | 8.18 | 1.64 | 4.24 | -1.99 | -1.76 | -0.85 | -1.39 | 1.51 | 1.54 | 0.54 | 1.33 | 0.05 | 4.64 | -3.31 | -5.2 | -1.76 | 0.69 | 6.79 | 15.2 | 8.25
NC(=O)c1cc(-c2ccc(F)cc2)cc(-c2ccncc2)c1N | 5.4 | 1.42 | 2.13 | -0.24 | 5.03 | 5.96 | 7.27 | 4.19 | 7.37 | 1.23 | 3.83 | 0.39 | -0.62 | 0.4 | 3.67 | 4.53 | 2.83 | 10.1 | 12.7 | 5.78
O=C(Nc1n[nH]c2cc(-c3cc(F)ccc3F)ccc12)C1CC1 | 2.29 | 2.61 | 4.77 | 1.18 | 2.02 | 1.19 | 3.64 | 2.35 | -0.56 | 0.87 | 1.25 | 3.1 | 2.41 | -2.28 | -0.08 | 1.66 | 4.19 | 5.23 | 3.94 | 6.32
